Laboratory results taken from PubChem BioAssay (EPA / NIEHS).
Several values for one entry are separate records, joined by “and”; a condition that tells them apart may be missing. Identical values can stand only once. Inconclusive results are not listed. Activity calls are given as the source filed them. The calls were made as follows, unless noted: active = hit-call score of the fitted dose curve at least 0.9, where 1 is the maximum; inconclusive = response in the unintended direction; inactive = score below 0.9.

Experiments:
[1] = Tanguay_ZF_120hpf_SWIM_legacy: (Legacy) Oregon State University Tanguay Lab 120 Hour Post-fertilization zebrafish Assay for Swim Bladder Malformation (AID 2283654);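 also: swim bladder malformation in each larva scored yes or no under brightfield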
Method in brief: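 Dechorionated Tropical 5D wild-type embryos, placed singly from 6 hpf, were statically exposed at 28C to 120 hpf with 0.64% DMSO final; swim bladder malformation was scored present/absent by brightfield microscopy, gain of signal relative to DMSO controls.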

[2] = Tanguay_ZF_120hpf_TRUN_legacy: (Legacy) Oregon State University Tanguay Lab 120 Hour Post-fertilization zebrafish Assay for Truncated Body (AID 2283655)
Method in brief: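 Binary presence/absence of truncated body is recorded at 120 hpf by brightfield, with non-mortality endpoints skipped after death. Exposure is static from 6 hpf in sealed dark plates at 28C, using dechorionated wild-type zebrafish, 0.64% DMSO.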

[3] = Tanguay_ZF_120hpf_NC_legacy: (Legacy) Oregon State University Tanguay Lab 120 Hour Post-fertilization zebrafish Assay for Notochord and Tail Malformation (AID 2283656)
Method in brief: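 Dechorionated Tropical 5D wild-type zebrafish embryos, one per well from 6 hpf, statically exposed to 120 hpf at 28C in 0.64% DMSO final. Notochord distortion scored present/absent by brightfield; dead embryos excluded.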

[4] = system: Thyroperoxidase (TPO), gene 54314; assay: CCTE_Simmons_AUR_rTPO: CCTE's Amplex UltraRed Assay for Thyroperoxidase (TPO) Inhibition, Simmons Lab (AID 2283662);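 as to AC50: potency for loss of signal meaning inhibition of peroxidase activity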
Method in brief: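 Rat thyroid microsomes (5 ug protein) with 25 uM Amplex UltraRed and 300 uM H2O2 in 200 mM phosphate buffer, 30 min at 37C in dark; fluorescence 544/590 nm. Eight concentrations, 5 nM–87.5 uM final, 0.5% DMSO, triplicate biological replicates.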

[5] = CCTE_Simmons_CellTiterGLO_HEK293T: Viability Assessment in CCTE's Assays for Thyroperoxidase (TPO) Inhibition, Simmons Lab (AID 2283665);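 as to AC50: cells exposed to compound for 24 h before readout; actives reduce ATP signal below DMSO vehicle meaning cytotoxicity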
Method in brief: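 HEK293T, 10 000 cells/well, DMEM + 1% FBS; 8-pt titration 5 nM–87.5 uM [final], 0.5% DMSO; 24 hr, 37C, 5% CO2; CellTiter-Glo luminescence; n=3 biological replicates.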

[6] = CCTE_Padilla_ZF_144hpf_TERATOSCORE: (Legacy) CCTE's 144 Hour Post-fertilization zebrafish Assay Teratoscore, Padilla Lab (AID 2283679; active = hit-call score of the fitted dose curve at least 0.9, where 1 is the maximum; inactive = score below 0.9;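 as to AC50: zebrafish embryos with chorions exposed by immersion from 6-8 hpf to 5 dpf with daily renewal; teratogenicity score from eye scoring of death hatching and malformations at 144 hpf; higher score means more developmental defects relative to DMSO baseline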)
Method in brief: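 Larvae scored by eye at 144 hpf for death, hatching and malformations after a day in clean Hanks'. Before that, daily-renewed exposure at 80 uM (0.4% DMSO, 26C) from roughly 6-8 hpf through 5 dpf, 4 embryos per chemical.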

[7] = STM_H9_OrnithineISnorm_perc: Stemina devTOX quickPredict H9 human embryonic stem cell (hESC)-based Assay for Ornithine (ORN) Metabolite Biomarker, Normalized (AID 2283712; active = hit-call score of the fitted dose curve at least 0.9, where 1 is the maximum; inactive = score below 0.9;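 also: ornithine released into spent medium during last day measured by mass spectrometry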)
Method in brief: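 H9 human embryonic stem cells kept pluripotent receive test chemical over 72 h, refreshed daily by media exchange. Media from the closing 24 h is deproteinized and analysed by UPLC-HRMS on an amide column; ornithine signal is scaled to labelled standard and vehicle.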

[8] = STM_H9_CystineISnorm_perc: Stemina devTOX quickPredict H9 human embryonic stem cell (hESC)-based Assay for Cystine (CYSS) Metabolite Biomarker, Normalized (AID 2283713; active = hit-call score of the fitted dose curve at least 0.9, where 1 is the maximum; inactive = score below 0.9)
Method in brief: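 H9 hESC, pluripotent; compound 72h, re-dosed q24h with medium change. Last-24h medium → 40% acetonitrile deproteinization → UPLC-HRMS. CYSS area / C13-CYSS standard, then % of 0.1% DMSO median.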

[9] = STM_H9_OrnCyssISnorm_ratio: Stemina devTOX quickPredict H9 human embryonic stem cell (hESC)-based Assay for Ornithine (ORN):Cystine (CYSS) Ratio (AID 2283714)
Method in brief: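 Undifferentiated H9 hESCs were exposed to compound for 72h with media and chemical replaced every 24h. Final 24-h conditioned media were deproteinized and analysed by UPLC-HRMS. ORN and CYSS peak areas were normalized to C13 internal standards and the ratio taken versus 0.1% DMSO.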

[10] = CEETOX_H295R_MTT_cell_viability: Viability Assessment in the CeeTox HT-H295R MTT Assay (AID 2283718; active = hit-call score of the fitted dose curve at least 0.9, where 1 is the maximum; inactive = score below 0.9;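 as to AC50: curve fitted both ways so AC50 may mark viability loss or gain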)
Method in brief: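 H295R cells prestimulated 48 h with 10 uM forskolin, then exposed 48 h to test chemical (0.1% DMSO final). Viability by MTT (0.5 mg/ml, 4 h, 37 C), absorbance 570/650 nm; percent change versus DMSO, bidirectional fit.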

[11] = Tanguay_ZF_120hpf_ActivityScore_legacy: (Legacy) Oregon State University Tanguay Lab 120 Hour Post-fertilization zebrafish Assay Score for Activity (AID 2283742)
Method in brief: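 Tropical 5D wild-type zebrafish embryos, dechorionated with pronase at 4 hpf, were exposed singly from 6 hpf to 120 hpf statically at 28C in 0.64% DMSO. Malformations and mortality were scored as binary by brightfield, with the activity score combining 18 morphology components.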

[12] = Tanguay_ZF_120hpf_TR_legacy: (Legacy) Oregon State University Tanguay Lab 120 Hour Post-fertilization zebrafish Assay for Touch Response (AID 2283667)
Method in brief: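 Tropical 5D wild-type zebrafish embryos were exposed statically in sealed, foil-covered plates at 28C until 120 hpf, with 0.64% (vol/vol) final DMSO. Touch response was scored as present or absent; embryos that died were not scored.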

[13] = system: Thyroperoxidase (TPO), gene 445522; assay: CCTE_Simmons_GUA_TPO: CCTE's Guaiacol Assay for Thyroperoxidase (TPO) Inhibition, Simmons Lab (AID 2283750)
Method in brief: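 Porcine thyroid microsomes (25 ug) in 200mM potassium phosphate, preincubated 30 s at 37C with compound (8 concentrations, 5 nM–87.5 uM) and 35mM guaiacol; 1mM H2O2 starts reaction. Absorbance change at 450nm over first 80 s; loss of signal versus DMSO, three replicates.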

Measured: AC50

Nc1ccc(Nc2ccccc2)cc1
active: [1] 45.6 µM | [2] 40.8 µM | [4] 3.09 µM | [5] 38.4 µM | [6] 10.1 µM | [7] 4.61 µM | [8] 2.69 µM | [9] 3.03 µM | [11] 30.1 µM
inactive: [3] | [10]

NC(=O)NO
inactive: [1] | [2] | [3] | [5] | [12] | [11]
active: [4] 43.8 µM | [7] 371 µM | [8] 153 µM | [9] 392 µM

COCCOCCOCCOC
inactive: [1] | [2] | [3] | [12] | [6] | [7] | [8] | [9] | [11]

CC/C(=C\C(=N/O)C(N)=O)C(C)[N+](=O)[O-] (stereo not given)
inactive: [1] | [2] | [3] | [5] | [12] | [6] | [11]
active: [4] 26.3 µM

CCC(C)(C)C(=O)O[C@H]1C[C@@H](C)C=C2C=C[C@H](C)[C@H](CC[C@@H]3C[C@@H](O)CC(=O)O3)[C@H]21
inactive: [1] | [2] | [3] | [8] | [10]
active: [4] 43.8 µM | [5] 43.8 µM | [12] 0.664 µM | [6] 115 nM and 2.58 nM and 7.92 nM | [7] 0.000728 µM | [11] 0.403 µM

CCn1nc(Cc2ccccc2)cc1C1CCN(C[C@H]2C[C@H](N(C)[C@@H](C(=O)O)C(C)C)C[C@@H]2c2cccc(F)c2)CC1
active: [4] 30.7 µM | [5] 42.8 µM
inactive: [1] | [2] | [3] | [12] | [11]

CC(C)=CCCC(C)=CC=O
active: [4] 43.8 µM | [7] 0.0217 µM
inactive: [1] | [2] | [3] | [5] | [8] | [11]

O=c1n(CC2CO2)c(=O)n(CC2CO2)c(=O)n1CC1CO1 (stereo not given)
active: [4] 21.1 µM | [7] 0.49 µM | [8] 0.166 µM | [9] 0.295 µM
inactive: [1] | [2] | [3] | [5] | [12] | [11]

C[C@](N)(Cc1ccc(O)c(O)c1)C(=O)O
active: [4] 0.696 µM | [5] 39.8 µM
inactive: [1] | [2] | [3] | [12] | [10] | [11]

CC(C)=CCCC(C)CCO (stereo not given)
inactive: [1] | [2] | [3] | [4] | [5] | [12] | [11]

CCOc1cccc(-n2cc(C(=O)N3CCN(c4cc(C(=O)O)c5ccccc5c4)CC3)nc2-c2ccc(C)cc2)c1
active: [4] 43.8 µM | [5] 22.6 µM | [6] 16.6 µM
inactive: [1] | [2] | [3] | [12] | [10] | [11]

Oc1ccc2c(c1)-c1ccccc1C2
inactive: [1] | [2] | [3]
active: [4] 10.6 µM | [5] 60.1 µM | [12] 32.1 µM | [6] 32.9 µM | [10] 32.8 µM | [11] 46.6 µM

CCNc1ccccc1
inactive: [1] | [2] | [3] | [4] | [5] | [12] | [11] | [13]
